Results published in the supplement of paper PMC9135407.
Several values for one entry are separate records, joined by “and”; a condition that tells them apart may be missing. Equal entries are not always repeated. Structures can show the parent of a compound that is named as a salt. About 620 (11%) of roughly 5,800 compounds showed activity. The sample as a whole holds a higher share of actives than the screen did. Values without a mark were called inactive.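 Rule for the calls: active = score above a cut-off or among the top three wells of a plate; in these data no inactive exceeds 0.85.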

Tested on: primary human hepatic stellate cells (donor 1)
Test: scaled lipid accumulation score (0 = DMSO-like, 1 = nortriptyline-like); higher = stronger HSC inactivation (lipid re-accumulation), active = hit call of the paper
Conditions: 48 h
[1] = library stock concentration: 80 uM
[2] = library stock concentration: 400 uM
[3] = library stock concentration: 2 mM
[4] = library stock concentration: 10 mM
[5] = library stock concentration: 3.33 mM
[6] = library stock concentration: 1 mM

Structure (SMILES): O=C(NCCCNc1nc(Nc2cccc(CN3CCOCC3)c2)ncc1C1CC1)C1CCC1
- scaled lipid accumulation score [1]: ≤ 0
- scaled lipid accumulation score [2]: 0.064
- scaled lipid accumulation score [3]: 0.072
- scaled lipid accumulation score [4]: 0.406

Structure (SMILES): CN(C)CCCNC(=O)[C@@H]1C[C@H](CN2CCOCC2)CN(Cc2ccc3ccccc3c2)C1
- scaled lipid accumulation score [4]: 0.993 (active)

Structure (SMILES): COc1ccccc1OCCNCC(O)COc1cccc2[nH]c3ccccc3c12 (stereo not drawn) [Carvedilol tartrate]
- scaled lipid accumulation score [4]: 0.276

Structure (SMILES): COc1ccccc1OCCNCC(O)COc1cccc2[nH]c3ccccc3c12 (stereo not drawn) [Carvedilol] [listing 1 of 5 here]
- scaled lipid accumulation score [5]: ≤ 0
- scaled lipid accumulation score (library stock concentration: 4.9 mM): 0.302 and 0.4

Structure (SMILES): COc1ccccc1OCCNCC(O)COc1cccc2[nH]c3ccccc3c12 (stereo not drawn) [Carvedilol] [listing 2 of 5 here]
- scaled lipid accumulation score [4]: 1.57 (active)

Structure (SMILES): CC(C)NC[C@H](O)COc1cccc2[nH]ccc12 [(S)-(-)-Pindolol]
- scaled lipid accumulation score [4]: 0.001

Structure (SMILES): CC(C)NCC(O)COc1cccc2[nH]ccc12 (stereo not drawn)
- scaled lipid accumulation score [4]: ≤ 0

Structure (SMILES): COc1ccccc1OCCNCC(O)COc1cccc2[nH]c3ccccc3c12 (stereo not drawn) [Carvedilol] [listing 3 of 5 here]
- scaled lipid accumulation score [4]: 1.18 (active)

Structure (SMILES): COc1ccccc1OCC(O)COC(N)=O (stereo not drawn) [Methocarbamol]
- scaled lipid accumulation score: ≤ 0
- scaled lipid accumulation score [5]: ≤ 0
- scaled lipid accumulation score (library stock concentration: 8.3 mM): ≤ -0.001
- scaled lipid accumulation score [4]: ≤ 0

Structure (SMILES): CC(C)(C)NCC(O)COc1cccc2[nH]c(=O)[nH]c12 (stereo not drawn)
- scaled lipid accumulation score [4]: ≤ -0.047

Structure (SMILES): COc1ccccc1OCCNCC(O)COc1cccc2[nH]c3ccccc3c12 (stereo not drawn) [Carvedilol] [listing 4 of 5 here]
- scaled lipid accumulation score [4]: 1.1 (active)

Structure (SMILES): COc1ccccc1OCCNCC(O)COc1cccc2[nH]c3ccccc3c12 (stereo not drawn) [Carvedilol] [listing 5 of 5 here]
- scaled lipid accumulation score [4]: 0.936 (active)

Structure (SMILES): CC(C)NCC(O)COc1cccc2[nH]ccc12 (stereo not drawn) [Pindolol]
- scaled lipid accumulation score: ≤ 0
- scaled lipid accumulation score (library stock concentration: 8.1 mM): ≤ -0.006 and 0.131
- scaled lipid accumulation score [4]: ≤ 0 and ≤ -0.055 and 0.071

Structure (SMILES): COc1ccccc1OCC(O)CO (stereo not drawn) [Guaifenesin]
- scaled lipid accumulation score: ≤ 0
- scaled lipid accumulation score [5]: ≤ 0
- scaled lipid accumulation score [4]: 0.084 and ≤ 0

Structure (SMILES): CC(C)NC[C@H](O)COc1cccc2[nH]ccc12 [S(-)-Pindolol]
- scaled lipid accumulation score [4]: ≤ -0.07

Structure (SMILES): C[C@](N)(Cc1ccc(O)cc1)C(=O)O [L-alpha-Methyl-p-tyrosine]
- scaled lipid accumulation score [4]: 0.166

Structure (SMILES): CC(C)(C)NS(=O)(=O)c1cncc(-c2cc(F)c3nc(N)nn3c2)c1
- scaled lipid accumulation score [5]: ≤ 0
- scaled lipid accumulation score [4]: ≤ -0.001

Structure (SMILES): O=C(Cc1ccccc1)NO [Phenylacetohydroxamic acid]
- scaled lipid accumulation score [4]: ≤ 0

Structure (SMILES): CCCC(=O)O[C@]1(C(=O)COC(C)=O)CC[C@H]2[C@@H]3C[C@H](F)C4=CC(=O)C=C[C@]4(C)[C@@]3(F)[C@@H](O)C[C@@]21C [Difluprednate]
- scaled lipid accumulation score [5]: ≤ 0
- scaled lipid accumulation score [4]: ≤ -0.001

Structure (SMILES): O=NN(CCCl)C(=O)NCCCl [Carmustine]
- scaled lipid accumulation score (library stock concentration: 9.3 mM): ≤ 0
- scaled lipid accumulation score [4]: ≤ 0

Structure (SMILES): C[N+](C)(C)CCO.[Br-] [Choline bromide]
- scaled lipid accumulation score [4]: ≤ 0

Structure (SMILES): CC(C)C[C@@H]1NC(=O)[C@H](CCCN)NC(=O)[C@H](C(C)C)NC(=O)[C@H](Cc2ccc(O)cc2)N[C@@H](CCC(=O)O)C(=O)N[C@@H](CC(N)=O)C(=O)[C@@H](Cc2ccccc2)NC(=O)[C@H](Cc2ccccc2)NC(=O)[C@@H]2CCCN2C(=O)[C@@H](Cc2ccccc2)NC1=O [Tyrothricin]
- scaled lipid accumulation score (library stock concentration: 1.6 mM): ≤ 0
- scaled lipid accumulation score [4]: ≤ 0

Structure (SMILES): COC(=O)CCCCCCC1C(O)CC(O)C1CCC(O)CSc1ccccc1F (stereo not drawn)
- scaled lipid accumulation score [6]: ≤ 0

Structure (SMILES): CC(=O)O/N=C1\C(=O)N(Cc2cc(Cl)ccc2Cl)c2ccc(Cl)cc21
- scaled lipid accumulation score [5]: ≤ -0.009
- scaled lipid accumulation score [4]: ≤ 0

Structure (SMILES): NC(C(=O)O)c1cc(O)cc(O)c1 (racemic)
- scaled lipid accumulation score [4]: 0.017

Structure (SMILES): C[C@H](O)[C@H](O)[C@@H](O)[C@@H](O)C=O [L-(+)-Rhamnose Monohydrate]
- scaled lipid accumulation score [5]: ≤ 0
- scaled lipid accumulation score [4]: ≤ 0

Structure (SMILES): CC(C)Nc1cccnc1N1CCN(C(=O)c2cc3cc(NS(C)(=O)=O)ccc3[nH]2)CC1 [Delavirdine mesylate]
- scaled lipid accumulation score (library stock concentration: 4.4 mM): ≤ -0.006

Structure (SMILES): COc1cc(Nc2ncc(F)c(Nc3ccc4c(n3)NC(=O)C(C)(C)O4)n2)cc(OC)c1OC [listing 1 of 2 here]
- scaled lipid accumulation score [1]: ≤ 0
- scaled lipid accumulation score [2]: 0.072
- scaled lipid accumulation score [3]: 0.159
- scaled lipid accumulation score [5]: 0.03

Structure (SMILES): COc1cc(Nc2ncc(F)c(Nc3ccc4c(n3)NC(=O)C(C)(C)O4)n2)cc(OC)c1OC [R406 (free base)]
- scaled lipid accumulation score [5]: 0.918 (active)
- scaled lipid accumulation score [4]: 1.16 (active)

Structure (SMILES): COc1cc(Nc2ncc3ccn(-c4cccc(CCC#N)c4)c3n2)cc(OC)c1OC [Keratinocyte Differentiation Inducer]
- scaled lipid accumulation score [5]: 0.501 and ≤ 0

Structure (SMILES): COc1cc(Nc2ncc(F)c(Nc3ccc4c(n3)NC(=O)C(C)(C)O4)n2)cc(OC)c1OC [listing 2 of 2 here]
- scaled lipid accumulation score [4]: 1.06 (active)

Structure (SMILES): COc1cc(Nc2ncc3c(n2)-c2ccc(Cl)cc2C(c2c(F)cccc2OC)=NC3)ccc1C(=O)O [Alisertib]
- scaled lipid accumulation score [1]: ≤ 0
- scaled lipid accumulation score [2]: ≤ 0
- scaled lipid accumulation score [3]: ≤ 0
- scaled lipid accumulation score [4]: ≤ 0

Structure (SMILES): COc1cc(Nc2ncc(F)c(Nc3ccc4c(n3)N(COP(=O)(O)O)C(=O)C(C)(C)O4)n2)cc(OC)c1OC [Fostamatinib (R788)] [listing 1 of 2 here]
- scaled lipid accumulation score [5]: 0.198

Structure (SMILES): COc1cc(Nc2ncc3c(n2)-c2ccc(Cl)cc2C(c2c(F)cccc2OC)=NC3)ccc1C(=O)O [Alisertib (MLN8237)]
- scaled lipid accumulation score [5]: ≤ 0
- scaled lipid accumulation score [4]: ≤ 0

Structure (SMILES): C=CC(=O)Nc1cccc(Nc2nc(Nc3ccc(OCCOC)cc3)ncc2F)c1
- scaled lipid accumulation score [5]: ≤ -0.009
- scaled lipid accumulation score [4]: 0.576

Structure (SMILES): COc1cc(Nc2ncc(F)c(Nc3ccc4c(n3)N(COP(=O)(O)O)C(=O)C(C)(C)O4)n2)cc(OC)c1OC [Fostamatinib (R788)] [listing 2 of 2 here]
- scaled lipid accumulation score [4]: 1.01 (active)

Structure (SMILES): C=CC(=O)Nc1cccc(Nc2nc(Nc3ccc(OCCOC)cc3)ncc2F)c1 [Spebrutinib]
- scaled lipid accumulation score [1]: ≤ -0.001
- scaled lipid accumulation score [2]: ≤ -0.001
- scaled lipid accumulation score [3]: ≤ -0.001
- scaled lipid accumulation score [4]: 0.202

Structure (SMILES): COc1cc(Nc2ncc(F)c(Nc3ccc4c(n3)NC(=O)C(C)(C)O4)n2)cc(OC)c1OC.O=S(=O)(O)c1ccccc1
- scaled lipid accumulation score [4]: 0.882 (active)

Structure (SMILES): CCCC(CCC)C(=O)O[C@H]1C[C@H]2CC[C@@H](C1)[N+]2(C)C [Anisotropine methyl bromide]
- scaled lipid accumulation score [4]: 0.296

Structure (SMILES): OC[C@H]1O[C@H](O[C@H]2[C@H](O)[C@@H](O)C(O)O[C@@H]2CO)[C@H](O)[C@@H](O)[C@@H]1O (stereo partly drawn)
- scaled lipid accumulation score [4]: ≤ 0

Structure (SMILES): Nc1nc2c(ccc3ccccc32)s1
- scaled lipid accumulation score [4]: ≤ 0

Structure (SMILES): CC1=C(C)C(=O)C(CCCCC#CCCCC#CCO)=C(C)C1=O
- scaled lipid accumulation score [4]: 0.105
- scaled lipid accumulation score (library stock concentration: 15.3 mM): ≤ -0.012

Structure (SMILES): CC1=C(C)C(=O)C(CCCCC#CCCCC#CCO)=C(C)C1=O [Docebenone]
- scaled lipid accumulation score (library stock concentration: 6.1 mM): ≤ -0.006

Structure (SMILES): O=C(O)CCNc1cc(N2CCc3ccccc3CC2)nc(-c2cccnc2)n1
- scaled lipid accumulation score [1]: ≤ 0
- scaled lipid accumulation score [2]: ≤ 0
- scaled lipid accumulation score [3]: ≤ 0
- scaled lipid accumulation score [4]: ≤ 0

Structure (SMILES): CC(C)(C)OC(=O)N[C@H]1CCCCC/C=C\[C@@H]2C[C@@]2(C(=O)NS(=O)(=O)C2CC2)NC(=O)[C@@H]2C[C@@H](OC(=O)N3Cc4cccc(F)c4C3)CN2C1=O [Danoprevir (ITMN-191)]
- scaled lipid accumulation score [5]: 0.049
- scaled lipid accumulation score [4]: ≤ 0

Structure (SMILES): CO[C@H]1C[C@@H]2CC[C@@H](C)[C@@](O)(O2)C(=O)C(=O)N2CCCC[C@H]2C(=O)O[C@H]([C@H](C)C[C@@H]2CC[C@@H](O)[C@H](OC)C2)CC(=O)[C@H](C)/C=C(\C)[C@@H](O)[C@@H](OC)C(=O)[C@H](C)C[C@H](C)/C=C/C=C/C=C/1C [Rapamycin]
- scaled lipid accumulation score [1]: ≤ 0
- scaled lipid accumulation score [2]: ≤ 0
- scaled lipid accumulation score [6]: ≤ 0
- scaled lipid accumulation score [3]: ≤ 0
- scaled lipid accumulation score [5]: ≤ 0
- scaled lipid accumulation score [4]: ≤ 0

Structure (SMILES): CO[C@H]1C[C@@H]2CC[C@@H](C)[C@@](O)(O2)C(=O)C(=O)N2CCCC[C@H]2C(=O)O[C@H]([C@H](C)C[C@@H]2CC[C@@H](O)[C@H](OC)C2)CC(=O)[C@H](C)/C=C(\C)[C@@H](O)[C@@H](OC)C(=O)[C@H](C)C[C@H](C)/C=C/C=C/C=C/1C [Rapamycin (Sirolimus)]
- scaled lipid accumulation score [5]: 0.037
- scaled lipid accumulation score [4]: ≤ 0

Structure (SMILES): O=C1NC(=O)c2c1c(-c1ccccc1)cc1[nH]c3ccc(O)cc3c21
- scaled lipid accumulation score [4]: ≤ -0.055 and ≤ -0.001

Structure (SMILES): OCCN1CCN(CCCN2c3ccccc3Sc3ccc(C(F)(F)F)cc32)CC1
- scaled lipid accumulation score [4]: 1.34 (active)

Structure (SMILES): OCCN1CCN(CCCN2c3ccccc3Sc3ccc(C(F)(F)F)cc32)CC1 [Fluphenazine hydrochloride]
- scaled lipid accumulation score [4]: 0.407

Structure (SMILES): OCCN1CCN(CCCN2c3ccccc3Sc3ccc(C(F)(F)F)cc32)CC1 [Fluphenazine dihydrochloride]
- scaled lipid accumulation score: 0.627
- scaled lipid accumulation score [4]: ≤ -0.07

Structure (SMILES): CC(C)(O)C1CCC(C)(C2C(O)CC3(C)C4CC(OC5OC(CO)C(O)C(O)C5O)C5C(C)(C)C(OC6OCC(O)C(O)C6O)CCC56CC46CCC23C)O1 (stereo not drawn) [Astragaloside A]
- scaled lipid accumulation score [5]: 0.019
- scaled lipid accumulation score [4]: ≤ 0

Structure (SMILES): CCCCC/C=C\C/C=C\C/C=C\CCCC/C=C\CCC(=O)O [cis-4,10,13,16-Docosatetraenoic Acid]
- scaled lipid accumulation score [6]: ≤ 0

Structure (SMILES): CCCCC[C@H](O)/C=C/[C@H]1[C@H](O)CC(=O)[C@@H]1C/C=C\CCCC(=O)OC [Prostaglandin E2 methyl ester]
- scaled lipid accumulation score [6]: ≤ 0

Structure (SMILES): C[C@@H](NCCCc1cccc(C(F)(F)F)c1)c1cccc2ccccc12 [Cinacalcet HCl]
- scaled lipid accumulation score [5]: 0.207
- scaled lipid accumulation score [4]: 0.351
